# Assay results taken from PubChem BioAssay AID624305 (National Center for Advancing Translational Sciences (NCATS), 2012).
# Inconclusive results are not listed. A call without a number means that no potency is given here. Active and inactive are the calls of the source. The call rests on the fitted dose curve; in most records, active means well fitted activation curve with a large enough effect; inconclusive means small, poorly fitted or top-dose-only effect; inactive means no such curve, though single readings can be large or run the other way.
# Experiment: qHTS assay for re-activators of p53 using a Luc reporter: Hit Validation; further: nearly all actives have a fitted effect of over 75% in size
# Settings: p53-responsive luciferase reporter cells, luminescence; series mostly up to 46.1 µM
# Text: The p53 tumor suppressor plays a key role in suppression of tumorigenesis and in human carcinogenesis. It is frequently found inactivated in human cancers, mainly by point mutation. These point mutations are found in a wide variety of human cancers and a majority of them affect the DNA binding domain of the protein. The point mutations either alter native p53 conformation or abolish DNA contact. Additionally, cancer cells with p53 mutations are more resistant to chemo-radiation therapies.
# In order to find activators to reactivate this important protein, a cell-based screen for p53-dependent luciferase-reporter expression was developed. A p53-null H1299 lung cancer cell line was stably co-transfected with a temperature sensitive p53 mutant, p53-A138V, and a p53-responsive BP100-luciferase reporter. This cell model has previously been characterized in a gene chip profiling experiment for p53 activation. By lowering the culture temperature from 37 deg C (mutant p53 conformation) to 32 deg C (w.t. p53 conformation), a 30-60 fold increase in activation of luciferase activity is observed. At assay temperate, 37 deg C, basal reporter expression is very low and after the addition of detection reagent, a luminescent read-out is carried out. This is the hit validation assay, confirming the hits identified from the primary screen.
# NIH Chemical Genomics Center [NCGC]
# NIH Molecular Libraries Probe Production Centers Network [MLPCN]
# Assay Provider (PI): Yi Sung, University of Michigan at Ann Arbor
# 5ul of 1000 cells per well are dispensed in all wells except column 4, into white solid-bottom TC-treated Kalypsys plates. The cells are kept in Opti-MEM and supplemented with 10% FBS and dispensed using a Multidrop (Thermo). Then using the Kalypsys pin-tool, 23nl of compounds are pinned. The compounds are starting concentration at 10mM, with 1:5 dilution, 4 points, and the control compound nocodazole is pinned in column 1 at 25mM, 1:3 dilution, in duplicate, 25mM nocodazole is pinned in column 2. Please note, all concentrations are working concentrations. 5ul of 1pM purified luciferase enzyme is dispensed using the Kalypsys dispenser in column 4. Plates are incubated for 24 hrs at 37 deg C, 5% CO2, and 95% humidity. Then 4ul of the detection reagent Amplite (ABD Bioquest) is added using the Kalypsys dispenser. Plates are incubated for 10 min at ambient room temperature and are then read on the ViewLux (Perkin Elmer) using a clear filter for a luminescent read-out.
# Potency means the concentration at half of the fitted maximal effect.
Structure (SMILES),Potency,activation
Nc1c(C(=O)NCc2ccco2)c2nc3ccccc3nc2n1Cc1ccc(F)cc1,inactive,
Nc1ccccc1N=Cc1c(O)n(CCC2=CCCCC2)c(=O)[nH]c1=O,inactive,
COc1ccc(NC(=O)C2C3CCC(O3)C2C(=O)O)c(OC)c1 (stereo unspecified),inactive,
COC(=O)C1=C(c2cccc(C#N)c2)C[C@@H]2CC[C@H]1N2C(=O)NC1CC1,inactive,
O=C(N/N=C/c1c(O)n(C2CC2)c(=S)[nH]c1=O)c1ccccc1,inactive,
Cc1cc(N2C(=O)C3CCCN3C2c2sccc2C)no1 (stereo unspecified),inactive,
N=C1c2ccccc2CN1CC(=O)c1ccccc1,20.6 µM (active),
O=C(c1cc2c(s1)CCCC2)N1CCC2(CC1)OCCO2,inactive,
COc1ccc(CN2CCNCC2)cc1,inactive,
COC(=O)C1=C(c2ccc(F)cc2OCc2ccccc2)C[C@@H]2CC[C@H]1N2C(=O)NCCOc1ccc(OC)cc1,inactive,
O=C(N/N=C/c1c(O)n(Cc2ccccc2)c(=O)[nH]c1=O)c1ccccc1,,-38.5% [at 9.22 µM] (inactive)
